# Calb FLC = C. albicans growth inhibition with fluconazole, primary screen, CaCi-2 strain, Alamar Blue fluorescence | C. albicans CaCi-2 (fluconazole-resistant clinical isolate) + fluconazole, 48 h | growth inhibition, % (test concentration not listed) | 0.57% of 300,000 active;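 active = growth inhibition above about 58% in most replicates, limit read from the data, passing the limit was not always enough; inconclusive = exactly half the replicates above a set limit; inactive = most replicates below a set limit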;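 note: all wells also contain fluconazole at 8 µg/ml as a sub-toxic cotreatment; 0% = median of DMSO wells and 100% = median of geldanamycin control wells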
# ALR H2O2 inh = inhibitors of human ALR sulfhydryl oxidase, primary screen, biochemical, H2O2 detection, HRP-luminol luminescence, single point | inhibition, % (no concentration beside the values) | FAD-linked sulfhydryl oxidase ALR (Homo sapiens), P55789 | purified ALR, DTT oxidation | 3.8% of 290,000 active;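 active = mean replicate inhibition above about 79%, with every replicate also reaching it, limit read from the data; inconclusive = only one of the two criteria met; inactive = mean below limit and not every replicate reaching it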
# Target sequence (P55789 whole entry, looked up): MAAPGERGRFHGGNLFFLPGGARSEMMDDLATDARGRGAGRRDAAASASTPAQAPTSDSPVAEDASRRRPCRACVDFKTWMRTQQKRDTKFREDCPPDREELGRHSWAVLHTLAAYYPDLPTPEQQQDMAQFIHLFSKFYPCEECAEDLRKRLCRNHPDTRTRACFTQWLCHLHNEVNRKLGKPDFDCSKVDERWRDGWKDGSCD
# PP5 primary = PP5 phosphatase inhibitors, primary screen, biochemical, fluorescence. Serine/threonine-protein phosphatase 5 (Homo sapiens), P53041. purified PP5c, OMFP substrate fluorescence. inhibition, % at 6.7 µM. 0.18% of 320,000 active. AID 1987, 2009;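 active = inhibition above the campaign's mean inhibition across all tested compounds plus 3 SD, cut at about 9.5% in these data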;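 note: 0% = DMSO only and 100% = 100 µM cantharidin control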
# CSC inhib = cancer stem cell viability inhibitors, primary screen, luminescence; cancer stem cell-like cells viability; inhibition, % at 7.5 µM; 1.1% of 300,000 active; AID 2717, 2010; in the data active = inhibition above about 75%; inconclusive = no clear call, values can overlap the other calls; tested in HMLE shEcad cells
# PP1 inh = PP1-alpha phosphatase inhibitors, primary screen, counter-screen for PP5 inhibitor project, biochemical, fluorescence, OMFP substrate, single point; Serine/threonine-protein phosphatase PP1-alpha catalytic subunit (Homo sapiens), P62136; purified PP1alpha; inhibition, % at 6.7 µM; 0.9% of 320,000 active;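 active = inhibition above the mean inhibition of all tested compounds plus 3 SD, computed separately for each screening campaign, cut at about 15% in these data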
# Target sequence (P62136 whole entry, looked up): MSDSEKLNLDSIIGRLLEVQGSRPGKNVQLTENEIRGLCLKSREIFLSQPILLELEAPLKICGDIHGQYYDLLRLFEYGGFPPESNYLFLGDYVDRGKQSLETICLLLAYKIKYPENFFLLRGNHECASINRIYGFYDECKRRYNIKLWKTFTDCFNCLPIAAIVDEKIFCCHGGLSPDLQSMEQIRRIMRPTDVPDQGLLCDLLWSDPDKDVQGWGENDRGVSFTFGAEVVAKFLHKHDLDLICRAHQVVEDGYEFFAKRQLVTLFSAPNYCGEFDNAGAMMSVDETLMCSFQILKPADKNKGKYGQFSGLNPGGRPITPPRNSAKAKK
# The depositor's hits bear a star; ? = inconclusive; / = not tested or not shown. Most compounds without a hit are left out; they make up all but 5.4% or so of the library.
SMILES,Calb FLC,ALR H2O2 inh,PP5 primary,CSC inhib,PP1 inh
NC(=O)SCC(=O)Nc1cccc(Cl)c1,-6,99*,0,-13,0
COc1ccc(C2SCC(=O)N2Cc2ccccc2)cc1 (centres undefined),-9,81*,3,1,0
O=C(COC(=O)c1ccncc1)Nc1cccc(Cl)c1,-8,7,1,1,-1
Oc1sc(C=Nc2ccccc2)c2ccccc12,-69,84*,4,3,2
CCOC(=O)CN1C(=O)S/C(=C/c2ccc(N3CCCCC3)o2)C1=O,-6,17,2,0,-1
CC(C)(C)c1ccc(OCC(=O)NNC(=S)NC(=O)c2ccccc2[N+](=O)[O-])c(Br)c1,-2,92*,5,27,3
COc1ccc([N+](=O)[O-])cc1NC(=O)CSCc1ccccc1C,15,99*,3,7,4
Cc1ccc(-c2nnc(CSc3nnc(COc4cccc5ccccc45)n3-c3ccccc3)o2)cc1,15,-2,6,/,11
CN(C)CCCSc1nc2ccccc2s1,5,99*,1,-16,1
CCN1C(=O)/C(=C2/SC(C)=C(C)N2CC)SC1=S,54,97*,1,1,-3
CCCCCCCCC(=O)N/N=C(\C)c1ccc(O)cc1O,-2,-1,3,58,0
Cc1[nH]c2ccccc2c1SCc1ccccc1,-3,99*,4,37,9
c1ccc(CC2CCN(c3ncnc4sccc34)CC2)cc1,97*,/,/,/,/
Cc1cccn2cc(-c3cccc(S(=O)(=O)N4CC(C)OC(C)C4)c3)nc12 (centres undefined),4,97*,1,-14,-5
CCOC(=O)COc1ccc(/C=C2/C(=O)NN(c3ccc(F)cc3)C2=O)cc1OC,-18,65,0,21,3
CC[n+]1c(/C=C/N(C)c2ccccc2)oc2ccc(Cl)cc21,-7,28,2,-6,-1
O=C(CCc1ccccn1)N1CCCC(Nc2ccc(F)cc2)C1 (centres undefined),7,99*,2,18,3
O=C(/C=C/c1ccc(N2CCCCC2)c([N+](=O)[O-])c1)c1ccc(O)cc1,-1,4,5,110*,2
N#Cc1c(NC(=O)Cn2c(=O)oc3ccccc32)oc(-c2ccccc2)c1-c1ccccc1,-2,5,0,86*,15
Cc1ccc(NC2Nc3cc(C)nn3S2)c(C)c1 (centres undefined),3,87*,0,-15,-4
Cc1ccccc1NNC(=O)C(=O)NNc1ccccc1C,-15,98*,2,58,-3
O=C(NC(=S)Nc1cccc(F)c1)c1cccc([N+](=O)[O-])c1,-9,33,-3,2,0
CCOc1ccc(-n2c(C)cc(C(=O)CCl)c2C)cc1,91*,/,-2,17,-6
CCS(=O)(=O)c1ncc(Cl)c(C(=O)Nc2ccc(S(=O)(=O)N3CCC(C)CC3)cc2)n1,1,66,3,118*,5
CCc1nc(SCC(=O)NCc2ccccc2)c2c(=O)n(C)c(=O)n(C)c2n1,-8,-4,2,-4,-4
SMILES,Calb FLC,ALR H2O2 inh,PP5 primary,CSC inhib,PP1 inh
COc1ccc(-n2ccnc(SCC(=O)NC3CCCCC3)c2=O)cc1,10,98*,2,-3,4
CC(C)C(=O)n1nc(-c2cccnc2)nc1NCc1ccc(F)cc1,3,97*,-2,-14,-4
CC(=O)c1ccc(NC(=O)/C(C#N)=C/c2ccncc2)cc1,-4,98*,2,-3,-3
O=C(C1=C[C@@H](c2ccc(C(F)(F)F)cc2)C[C@@H](OCc2ccc(CO)cc2)O1)N1CCN(Cc2ccc3c(c2)OCO3)CC1,-3,1,-2,44,2
Cc1ccc2c(c1)C(=O)C(=O)N2CC(=O)OC(C)C,-30,/,-1,1,0
O=C(CSc1nc2[nH]ncc2c(=O)[nH]1)Nc1cccc(Cl)c1,-1,2,1,-2,-3
CC(NC(=O)Cc1cccs1)C(c1cccs1)N1CCN(c2ccccc2)CC1 (centres undefined),-1,96*,-1,-14,8
COc1ccc(/C(C)=N/N2C(=O)c3ccccc3NC2c2ccc(O)c(OC)c2)cc1 (centres undefined),-2,99*,1,-7,-1
COc1cc(N)ccc1NC(=O)c1cccs1,-1,99*,0,-6,2
CCOC(=O)Cc1csc(NC(=O)CSc2nnc(-c3ccncc3)n2Cc2ccco2)n1,39,97*,3,/,2
Oc1cccc2ccc(Nc3ccccn3)nc12,103*,?,1,104*,3
CC(=O)Oc1ccc(-c2cc3ccccc3oc2=O)cc1,-2,-3,2,/,-2
CC(Sc1nnc(-c2ccco2)n1C)C(=O)N(C)C1CCCCC1 (centres undefined),4,2,-1,-10,2
O=C(NCCSCc1ccco1)Nc1cc(Cl)cc(Cl)c1,-1,89*,-1,4,4
CC(NCc1ccc(OCc2ccc(Cl)cc2)cc1)C(O)c1ccccc1 (centres undefined),-3,-9,2,102*,11
O=C(O)c1cc2c(N3CCC(Cc4ccccc4)CC3)ncnc2s1,?,-4,0,2,-1
O=C(Cc1cnn(-c2ccccc2)c1)c1ccc(O)c(O)c1O,?,100*,3,/,4
Cc1cc(C(=O)Nc2nc(-c3ccccn3)cs2)ccc1[N+](=O)[O-],110*,-11,2,-4,9
O=C(Cc1c(C(=O)O)[nH]c2ccccc12)NC1CCCC1,-3,-3,1,-8,-1
OCCNc1nc(-c2ccccc2)nc2c1oc1ccccc12,2,-3,4,-4,-1
NC(=O)c1ccsc1NC(=O)COC(=O)Cc1c[nH]c2ccccc12,7,/,0,-3,0
Cc1ccccc1NC(=O)COc1coc(CN2CCCc3ccccc32)cc1=O,1,19,3,-8,0
CCOC(=O)c1c(NC(=O)CSc2nc3ccccc3s2)sc(C)c1C,-11,98*,1,17,0
N#CCSCC(=O)Nc1ccc(Cl)cc1,-14,99*,-1,-3,-4
Cc1ccc(C)c(S(=O)(=O)N2CCN(CC(=O)Nc3sccc3C#N)CC2)c1,7,1,-1,55,1
Cc1ccccc1NC(=O)CSc1nnc(-c2ccco2)c(-c2ccco2)n1,-10,/,1,-1,10
Cc1ccc(S(=O)(=O)NNC(=O)Nc2ccc(Cl)cc2)cc1,-5,-1,-3,2,-1
Cc1ccc(C2SCC(=O)N2Cc2ccccc2)cc1 (centres undefined),-7,3,2,-1,1

# Compound activity as filed in PubChem BioAssay.
